This note sets out measurements from PubChem BioAssay (Tox21).

Where “and” joins values, the source holds several entries; their conditions need not be identical. Equal values may be shown once. Records with an inconclusive call do not appear. The source holds several records for some structures; these can differ, active in one and inactive in another. Calls of active or inactive are those of the source. The call rests on the fitted dose curve.
On the % scale 0 is the no-effect control and ±100 the full control effect; potency means the concentration at half of the fitted maximal effect.

A short description of this test: p53 small molecule agonists, cell-based qHTS assay with rat liver microsomes: qHTS cell viability counter screen (AID 1963580). Further: nearly all actives have a fitted effect of over 45% in size. The conditions noted are these: p53RE-bla HCT-116 + rat microsomes, ATP viability, 16 h; series mostly up to 66 µM; activity change, negative = cytotoxicity: at the top concentration. From the text: National Center for Advancing Translational Sciences [NCATS]
Division of Preclinical Innovation [DPI]
U.S. Environmental Protection Agency [EPA]
National Institutes of Environmental Health Sciences [NIEHS]
National Toxicology Program [NTP]
U.S. Food and Drug Administration [FDA]
p53, a tumor suppressor protein, is activated following cellular insult, including DNA damage and other cellular stresses. The activation of p53 regulates cell fate by inducing DNA repair, cell cycle arrest, apoptosis, or cellular senescence. The activation of p53, therefore, is a good indicator of DNA damage and other cellular stresses. The CellSensor p53RE-bla HCT-116 cell line contains a stably integrated beta-lactamase reporter gene under control of the p53 response elements. The activation of the reporter gene under culture conditions can be detected by fluorescence intensity. This cell line was used to screen the Tox21 10K compound library in the condition of presence of rat liver microsomes and to identify agonists that activate the p53 signaling pathway after in vitro metabolic activation (Ooka et al., Archive of Toxicology 96:1975-1987, 2022). The cytotoxicity of the Tox21 compound library against the p53 RE-bla HCT-116 cell line was tested in parallel by measuring the intra cellular ATP content in the same wells.
Tox21 Assay Protocol Summary:
The p53RE-bla cells were dispensed at 4,000cells/3ul/well in 1536-well black-clear bottom plates. After the assay plates were incubated at 37 C, 5% CO2 incubator for 5 hours, 23 nL of compounds dissolved in DMSO, positive controls or DMSO only was transferred to the assay plate. Following compound addition, 3 uL of rat liver microsomes (Molecular Toxicology, Boone, NC) at final concentration of 0.5 mg/mL and 1uL of B-Nicotinamide adenine dinucleotide 2'-phosphate (NADPH) at final concentration of 0.5 mg/mL were transferred to the assay plate. The plates were incubated at 37 C for 16 hours. 1 uL of LiveBLAzer detection mixture was added to each well and the plates were incubated at room temperature in the dark for 2 h. Fluorescence intensity at 460 and 530 nm emission and 405 nm excitation were measured by an Envision plate reader. For cell viability readout that measures cytotoxicity, 4 ul/well of CellTiter-Glo reagent was added into the assay plates using a Flying Reagent Dispenser. After 30 min incubation at room temperature, the luminescence intensity in the plates was measured using a ViewLux plate reader.
On the technique in general: In qHTS, concentration-response curves come from the screen itself.
With `CCCCOCCOP(=O)(OCCOCCCC)OCCOCCCC`, the Potency entry was “inactive”.

Take `ClC(Cl)(Cl)C(Cl)(Cl)Cl`: the “activity change, negative = cytotoxicity” value is 0.4% (inactive).

Turning to `O=C([O-])c1ccccn1.O=C([O-])c1ccccn1.O=C([O-])c1ccccn1.[Cr+3]`, the “activity change, negative = cytotoxicity” value was -0.212% (inactive).

As to `Cc1coc2c1CCC(C)C2` (stereo not given), the “activity change, negative = cytotoxicity” value was 6.4% (inactive).

As to `CCOC(=O)C1OC1(C)c1ccccc1` (stereo not given), the Potency entry is “inactive”.

As for `C1=Cc2cccc3cccc1c23`, the Potency result is “inactive”.

Turning to `C#CC(C)(C)NC(=O)c1cc(Cl)cc(Cl)c1`, the Potency result is “inactive”.

As for `CC1(C)[C@H](C(=O)O[C@H](C#N)c2cccc(Oc3ccccc3)c2)[C@@H]1C=C(Br)Br`, the Potency entry was “inactive”.

Turning to `ClCCBr`, the “activity change, negative = cytotoxicity” value was -0.0786% (inactive).

For `COc1cc2c(cc1OC)[C@@]13CCN4CC5=CCO[C@H]6CC(=O)N2[C@H]1[C@H]6[C@H]5C[C@H]43`, the “activity change, negative = cytotoxicity” value is 0% (inactive).

With `CCCCCCCCCCCCCCCCn1cc[n+](C)c1`, the Potency entry is “inactive and 36.7 µM (active) and 32.5 µM (active)”.

With `CCCCC(CC)COC(=O)Cl` (stereo not given), the Potency entry was “inactive”.

`CN(C)CCc1c[nH]c2cccc(OP(=O)(O)O)c12`: the “activity change, negative = cytotoxicity” value was -12.9% (inactive).

For `CCCCCCCCCCCC[N+](C)(C)CCOc1ccccc1`, the Potency is 45.8 µM (active) and inactive.

With `CC1OC(C)OC(C)O1` (stereo not given), the Potency entry was “inactive”.

In the case of `CCCCCCCCCCCCCCn1cc[n+](C)c1`, the Potency was 16.3 µM (active) and 32.1 µM (active) and inactive.

Consider `CC(C)C1(C)N=C(c2nc3ccccc3cc2C(=O)O)NC1=O` (stereo not given), for which the Potency result is “inactive”.

Regarding `NNC(=O)c1ccccc1`, the “activity change, negative = cytotoxicity” value was -1.85% (inactive).

With `S=C1NCCN1`, the Potency entry was “inactive”.

For the compound `CCOP(=S)(OCC)SCn1c(=O)oc2cc(Cl)ccc21`, the Potency result is “inactive”.

For `CC(=[OH+])/C=C(/C)[O-].CC(=[OH+])/C=C(\C)[O-].CC(=[OH+])/C=C(\C)[O-].[Fe]`, the “activity change, negative = cytotoxicity” value was -3.75% (inactive).

Regarding `O=c1n(Cl)c(=O)n(Cl)c(=O)n1Cl`, the Potency entry was “inactive”.

For the compound `COC(=O)c1cncn1C(C)c1ccccc1` (stereo not given), the “activity change, negative = cytotoxicity” value was 0.929% [at 30.3 µM] (inactive).

In the case of `O=C(O)COc1ccc(Cl)cc1Cl`, the Potency result was “inactive”.

As to `O=C(CCN1CC1)OCC(CO)(COC(=O)CCN1CC1)COC(=O)CCN1CC1`, the “activity change, negative = cytotoxicity” value is 9.03% (inactive).

Turning to `CCCCCON=O`, the “activity change, negative = cytotoxicity” value was -3.42% (inactive).

In the case of `COc1ccccc1OC`, the “activity change, negative = cytotoxicity” value is -4.15% (inactive).

`CC(C)c1ccc(OP(=O)(Oc2ccc(C(C)C)cc2)Oc2ccc(C(C)C)cc2)cc1`: the Potency result was “inactive”.

Turning to `CC(C)N(C(=O)SCC(Cl)=C(Cl)Cl)C(C)C`, the Potency entry is “inactive”.

With `CNC`, the Potency entry is “inactive”.

Turning to `COCC(=O)N(c1c(C)cccc1C)N1CCOC1=O`, the “activity change, negative = cytotoxicity” value is 21.9% (inactive).

With `ClC1(Cl)C2(Cl)C3(Cl)C4(Cl)C(Cl)(Cl)C5(Cl)C3(Cl)C1(Cl)C5(Cl)C24Cl` (stereo not given), the “activity change, negative = cytotoxicity” value is -2.78% (inactive).

As for `O=C(O)Cc1ccccc1`, the Potency entry was “inactive”.

On to `ClCc1ccccc1CCl`, for which the “activity change, negative = cytotoxicity” value was 0.607% (inactive).

`N#CN=C(N)N`: the “activity change, negative = cytotoxicity” value is -9.1% (inactive).

On to `CC[N+]1(CC)CCC(OC(=O)C(O)(c2ccccc2)c2ccccc2)C1` (stereo not given), for which the “activity change, negative = cytotoxicity” value is 3.67% [at 30.3 µM] (inactive).

`C=C(C#N)CCC#N`: the “activity change, negative = cytotoxicity” value was -3.23% (inactive).

Regarding `CC(C)(C)c1ccccc1O`, the Potency entry is “inactive”.

Turning to `C=C(C)CCl`, the Potency result was “inactive”.

`CC(C)(C)OOC(C)(C)CCC(C)(C)OOC(C)(C)C`: the “activity change, negative = cytotoxicity” value is -3.24% (inactive).
